Pol kappa inh = qHTS for Inhibitors of Polymerase Kappa. DNA polymerase kappa (Homo sapiens), Q9UBT6. purified Pol kappa, fluorescent DNA synthesis assay, 10 min. Potency, µM (titrated, usually from 107 µM), without a hit: at the top dose activity, negative = inhibition, usual class: inhibitors. hit rate 0.53% among 400,000. AID 588579, 2011; further: on the % scale 0 is the no-effect control and ±100 the full control effect
Target sequence (Q9UBT6 whole entry, looked up): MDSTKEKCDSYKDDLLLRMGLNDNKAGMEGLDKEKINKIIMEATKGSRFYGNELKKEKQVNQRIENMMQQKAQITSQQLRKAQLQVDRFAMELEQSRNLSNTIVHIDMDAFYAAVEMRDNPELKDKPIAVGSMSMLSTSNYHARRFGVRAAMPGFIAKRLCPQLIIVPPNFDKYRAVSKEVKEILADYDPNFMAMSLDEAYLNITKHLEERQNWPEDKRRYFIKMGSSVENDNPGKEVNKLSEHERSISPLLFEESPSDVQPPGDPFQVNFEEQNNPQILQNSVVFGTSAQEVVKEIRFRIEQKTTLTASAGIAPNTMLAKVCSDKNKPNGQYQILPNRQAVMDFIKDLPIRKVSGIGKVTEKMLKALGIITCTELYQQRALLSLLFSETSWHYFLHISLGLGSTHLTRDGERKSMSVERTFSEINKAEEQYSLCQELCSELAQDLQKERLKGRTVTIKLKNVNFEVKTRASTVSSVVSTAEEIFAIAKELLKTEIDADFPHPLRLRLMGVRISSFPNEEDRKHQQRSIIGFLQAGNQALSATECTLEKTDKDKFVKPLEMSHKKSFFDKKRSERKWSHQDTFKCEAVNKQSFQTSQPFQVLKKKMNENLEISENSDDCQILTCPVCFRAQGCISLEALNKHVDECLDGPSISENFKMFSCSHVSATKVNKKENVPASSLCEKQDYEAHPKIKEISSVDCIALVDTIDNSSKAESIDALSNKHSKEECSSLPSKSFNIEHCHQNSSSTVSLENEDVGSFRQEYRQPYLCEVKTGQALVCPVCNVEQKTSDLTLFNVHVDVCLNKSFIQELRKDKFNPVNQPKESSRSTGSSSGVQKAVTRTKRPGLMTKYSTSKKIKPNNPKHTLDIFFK
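Enzyme at 10 nM met test compounds for 15 min at room temperature. Substrate addition (50 nM final) began the reaction, which was monitored by fluorescence at 0 and 10 min.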
Pol eta inh = qHTS for Inhibitors of Polymerase Eta; hit rate 1.2% among 390,000; AID 588591, 2011; Potency, µM (series often up to 114 µM), inactives show at the top dose activity change, negative = inhibition, actives largely listed as inhibitors; recombinant Pol eta, fluorescent DNA replication assay; DNA polymerase eta (Homo sapiens), Q9Y253; further: on the % scale 0 is the no-effect control and ±100 the full control effect
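Fluorescent replication assay: 50 nM final substrate added after a 15 min room-temperature compound preincubation with 10 nM enzyme. Signal taken at 0 min and again at 10 min.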
APEX1 inh = qHTS Assay for Inhibitors of the Human Apurinic/apyrimidinic Endonuclease 1 (APE1); DNA repair nuclease/redox regulator APEX1 (Homo sapiens), P27695; recombinant APE1, TAMRA/BHQ-2 abasic DNA cleavage fluorescence; Potency, µM (series often up to 65.8 µM), for inactives: top-dose activity change, negative = inhibition, hits mostly inhibitors; hit rate 0.35% among 350,000;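 further: plate controls were vehicle for no effect and reference inhibitor for full effect; nearly all actives have a fitted effect of over 55% in size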
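Kinetic fluorescence read (525 ex/598 em nm, three reads 60 s apart) of AP-site incision; signal = third minus first read. Enzyme 0.75 nM, dual-labelled THF duplex 50 nM, compound preincubation 15 min RT.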
Pol beta inh = qHTS Assay for Inhibitors of DNA Polymerase Beta | AID 485314, 2010 | Pol beta primer extension/strand displacement, fluorescence kinetic | hit rate 1.3% among 340,000 | Potency, µM (series often up to 114 µM), for inactives: at the top dose activity change, negative = inhibition, most hits filed as inhibitors; further: on the % scale 0 is the no-effect control and ±100 the full control effect
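Kinetic readout of DNA synthesis with strand displacement by Pol beta. Compound and 10 nM enzyme sit 15 min at room temperature; 50 nM substrate starts the reaction, read immediately and at 10 min.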
GLS inh = qHTS for Inhibitors of Glutaminase (GLS). GLS enzymatic activity, qHTS titration. hit rate 0.21% among 410,000. Potency, µM (highest dose often 45.5 µM), inactives show at the top dose activity change, negative = inhibition, hits mostly inhibitors. AID 624170, 2012. Glutaminase kidney isoform, mitochondrial (Homo sapiens), O94925; further: on the % scale 0 is the no-effect control and ±100 the full control effect
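Two-point fluorescence kinetic (t0, 30 min RT) for hKGA; glutamate detected via glutamate oxidase–HRP–Amplex Red. Substrate: 1 mM L-glutamine solution; buffer 45 mM KH2PO4, pH 8.2.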
POLI inh = qHTS for Inhibitors of Polymerase Iota. Pol iota fluorescent replication assay, 10 min. AID 588590, 2011. Potency, µM (series often up to 115 µM), for inactives: top-dose activity, negative = inhibition, most hits filed as inhibitors. hit rate 1% among 390,000. DNA polymerase iota (Homo sapiens), Q9UNA4
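Fluorescent replication assay read twice, at 0 min and 10 min after adding 50 nM (final) substrate. Enzyme (10 nM) and compounds were first incubated 15 min at room temperature; enzyme-free buffer wells were negative controls.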
The depositor's hits bear a star; ? = inconclusive; nt = no result shown; [ ] = remark or other dose. The list is not random: actives were taken first. Their share in the collection is about 2.4%. The call rests on the fitted dose curve; in most records, active means well fitted curve in the direction sought with a large enough effect; inconclusive means small, poorly fitted or top-dose-only effect, or another doubt; inactive means no such curve, though single readings can be large; an effect the other way counts as inactive or inconclusive. Potency means the concentration at half of the fitted maximal effect.

SMILES	Pol kappa inh	Pol eta inh	APEX1 inh	Pol beta inh	GLS inh	POLI inh
COC(=O)c1sc2cc(C(F)(F)F)cnc2c1-c1cccnc1	-1%	-21%	0%	0%	-3%	8%
Cc1c(C(=O)N2CCN(C)CC2)oc2ccc(Br)cc12	-5%	-6%	9%	16%	2%	-15%
Cc1ccc(C)c(N2N=C(C(=O)NCCN3C(=O)S/C(=C\c4cccnc4)C3=O)CCC2=O)c1	-24%	?	18%	nt	-1%	50µM*
COc1ccc2c(c1)c(=O)c(C(=O)c1ccc(F)cc1)cn2CC(=O)Nc1ccc(F)cc1	-11%	-8%	-8%	-10%	2%	-11%
Cc1occc1C(=O)NCc1ccccc1	-7%	-15%	-2%	0%	-8%	0%
COc1ccc(N2CCN(CCNS(=O)(=O)c3cccc4nsnc34)CC2)cc1	-10%	?	-2%	-3%	90%	6%
Cc1c(CC(=O)O)c(=O)oc2c(C)c3occ(-c4ccc(F)cc4)c3cc12	7%	0%	11%	50µM*	22%	-12%
Cc1ccc(NC(=O)c2ccccc2)cc1-n1cnnn1	-4%	-14%	3%	32µM*	0%	26%
Cc1ccnc(NS(=O)(=O)c2ccc(NC(=O)Cc3ccc(F)cc3)cc2)n1	7%	5%	-6%	6%	-3%	5%
CCCCNS(=O)(=O)c1ccc2nc(SCC(=O)Nc3ccccc3)[nH]c2c1	-8%	-14%	20%	6%	9%	1%
O=C1OCCC1Sc1nc2ccccc2c(=O)n1Cc1ccc(F)cc1 (stereo unspecified)	-29%	?	1%	25µM*	3%	?
Oc1ccc(C(O)CNCCCCCCNCC(O)c2ccc(O)c(O)c2)cc1O (stereo unspecified)	?	nt	nt	nt	69%	nt
O=C(COc1coc(CN2CCc3ccccc3C2)cc1=O)Nc1ccc([N+](=O)[O-])cc1	-5%	6%	2%	nt	8%	8%
Cc1ccn2c(=O)nc(SCC(=O)Nc3cccc4ccccc34)nc2c1	-9%	79µM*	18%	nt	-2%	?
Cc1cc(NS(=O)(=O)c2ccc(NC(=O)c3cc(-c4cccnc4)nc4ccc(Cl)cc34)cc2)no1	-11%	?	-5%	6%	2%	8%
O=C(CN1C(=O)NC2(CCOc3ccccc32)C1=O)c1ccc[nH]1 (stereo unspecified)	-19%	?	32%	nt	-6%	40µM*
Cc1cccc(C)c1NC(=O)CCn1cnc2ccccc2c1=O	-8%	-16%	-2%	-27%	15%	22%
COc1cc(Br)cc(/C=N/NC(=O)Cc2ccccc2)c1O	-2%	-6%	nt	nt	-23%	92%
Cc1ccc(-c2nnc(COC(=O)c3cc(=O)[nH]c4ccccc34)o2)cc1	-13%	?	1%	2%	3%	17%
CCCCCCCC1=CC2=C(Cl)C(=O)C(C)(OC(C)=O)C(=O)C2=CO1 (stereo unspecified)	nt	nt	-1%	nt	nt	nt
C=CCn1c(-c2ccccc2[N+](=O)[O-])n[nH]c1=S	3%	-15%	-8%	0%	1%	15%
O=C(NNC(=O)C1CC(c2cccs2)=NO1)Nc1ccc(Cl)cc1 (stereo unspecified)	-37%	-23%	?	45µM*	-1%	?
CCN(CC(=O)NC(C)(C)C)Cc1cc(=O)n2c(-c3ccccc3)csc2n1	-42%	?	5%	?	13%	45µM*
O=C(CNC(=O)c1ccc2c(c1)OCO2)N/N=C/c1cc(Br)ccc1O	-13%	-6%	31%	45µM*	10%	-18%
O=C(O)c1cnc2[nH]c3ccccc3n2c1=O	-4%	-13%	-4%	-18%	8%	45%
SMILES	Pol kappa inh	Pol eta inh	APEX1 inh	Pol beta inh	GLS inh	POLI inh
CC(=O)Nc1cccc(NC(=O)CSc2ccc(-c3ccccn3)nn2)c1	-20%	13%	0%	25µM*	2%	49%
O=C(N/N=C\C=C\c1ccco1)c1cc(-c2ccc3ccccc3c2)n[nH]1	79µM*	50µM*	20%	16µM*	-4%	32µM*
COc1[nH]c(/N=C/c2ccccc2)c(C#N)c1C#N	?	-7%	17%	89µM*	9%	79µM*
COCCOc1cc(N2C(=O)CSCC2=O)c(Cl)cc1Cl	-2%	-3%	-6%	13%	0%	89µM*
COc1ccc(-c2nn(-c3ccccc3)cc2C2CC(c3cccs3)=NN2C(=O)CCC(=O)O)cc1 (stereo unspecified)	3%	-4%	-2%	1%	2%	-15%
CN1CCN(C(=O)CN(c2ccccc2)S(=O)(=O)N(C)C)CC1	-17%	-11%	20%	5%	-3%	47%
COc1ccc(NS(=O)(=O)c2ccc(C(=O)OC(C)C(=O)N3CCOCC3)cc2)cc1 (stereo unspecified)	-14%	-12%	-9%	-2%	14%	22%
O=C(NNc1cccc(Cl)n1)c1c(F)cccc1F	-9%	-1%	-5%	19%	7.9µM*	134%
OCCCNC(=S)Nc1ccc2nccnc2c1	-8%	1%	1%	50%	3%	14µM*
CC1C(=O)N(Cc2cn(Cc3ccco3)nn2)CCS(=O)(=O)N1Cc1ccc(-c2ccncc2)cc1 (stereo unspecified)	nt	50µM*	nt	nt	-12%	nt
O=C1/C(=C\c2ccncc2)SC(=S)N1C1CCCCC1	-8%	-16%	17%	79µM*	16%	4%
O=C1CC(=Nc2ccc([N+](=O)[O-])cc2)NN1c1c(Cl)cc(Cl)cc1Cl	nt	79µM*	nt	nt	-4%	nt
Cc1ccc2c(c1)-c1ccccc1S(=O)(=O)N2	1%	-7%	1%	7%	18%	14%
O=C(CSc1nnc(NC(=O)c2ccccc2)s1)NCc1ccco1	-17%	-10%	4%	3.2µM*	2%	-9%
O=C(O)/C(=C\c1ccccc1Cl)c1ccc(S(=O)(=O)N2CCCCC2)s1	-23%	50µM*	24%	?	18%	?
COc1ccc([C@H]2CC(=O)C=C(c3ccc(SC)cc3)C2)cc1	9%	-14%	18%	nt	2%	89µM*
O=C(N/N=C/c1cccs1)c1cc(-c2ccc(Cl)s2)[nH]n1	-26%	?	14%	45µM*	3%	?
Oc1c(Cl)cc(Cl)cc1Sc1cc(Cl)cc(Cl)c1O	?	nt	8%	22µM*	24%	nt
Cc1ccc(NC(=O)c2cc3ccccc3oc2=N)cc1	9%	-5%	57%	11%	-3%	?
CC(C)CCN(C(=O)c1cc(=O)[nH]c2ccccc12)c1c(N)n(Cc2ccccc2)c(=O)[nH]c1=O	-4%	7%	4%	nt	-3%	18%
O=C(Nc1nnc(C2CCCCC2)s1)C1CC(=O)N(c2ccccc2)C1 (stereo unspecified)	4%	-15%	58%	3%	-5%	63%
